Compound activity: PubChem BioAssay, National Center for Advancing Translational Sciences (NCATS)
PTHR1 agonist: PTHR1 (human) receptor agonism; Potency, µM (doses to about 115 µM), for inactives: at the top dose activation, hits mostly activators; HEK293 GP2 PTHR1 cells, GloSensor cAMP luminescence, 1 h; Q03431; hit rate 0.075% among 410,000; AID 743266; note: nearly all actives have a fitted effect of over 55% in size
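HEK-293-derived GP2 cells expressing PTHR1 and a GloSensor cAMP reporter, 3,000/well, plated overnight, given luciferin plus IBMX (each 0.5 mM as added) for 1 h at 37 °C, then compound for 1 h at 37 °C. Luminescence was read after 15 min at room temperature.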
GLP-1R agonist: activates the human GLP-1 receptor; P43220; HEK293 GLP-1R CRE-luciferase, luminescence, 4-6 h; cells express a hypersensitive GLP-1R form; Potency, µM (top dose mostly 45.6 µM), without a hit: top-dose activation, actives largely listed as activators; hit rate 0.007% among 380,000; AID 624172; note: % of control where 0% means no effect
Target sequence (P43220 whole entry, looked up): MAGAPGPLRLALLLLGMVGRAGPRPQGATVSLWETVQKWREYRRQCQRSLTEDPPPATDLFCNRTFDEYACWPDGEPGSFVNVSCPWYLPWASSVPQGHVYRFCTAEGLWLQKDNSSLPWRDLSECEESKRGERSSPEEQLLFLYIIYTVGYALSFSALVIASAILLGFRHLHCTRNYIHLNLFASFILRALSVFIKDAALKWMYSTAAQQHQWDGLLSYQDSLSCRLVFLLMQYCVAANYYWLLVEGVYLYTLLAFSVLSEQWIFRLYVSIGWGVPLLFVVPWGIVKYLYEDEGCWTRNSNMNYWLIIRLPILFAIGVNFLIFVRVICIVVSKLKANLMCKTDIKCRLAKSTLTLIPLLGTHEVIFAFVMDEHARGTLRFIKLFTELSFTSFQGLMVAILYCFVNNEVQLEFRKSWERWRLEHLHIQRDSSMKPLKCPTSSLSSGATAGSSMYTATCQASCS
HEK293 tox: cytotoxicity in counter-screen for GLP-1R inverse agonists. hit rate 0.13% among 410,000. Potency, µM (titrated, usually from 38.3 µM), without a hit: top-dose activity change, negative = inhibition, hits mostly inhibitors. HEK293 cAMP-luciferase reporter cells, luminescence, 24 h;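 note: loss of luciferase light is scored as toxicity; % is set by controls: 0 for no effect and ±100 for the full control effect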
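Quantitative HTS format, 1536 wells, 200 cells/uL seeded. Compounds: 23 nL, 24 h, 37 °C. Detection: luciferase reagent, luminescence at 12 min RT; decreased signal taken as cytotoxic.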
GLP1R inv ag: inverse agonists of human GLP-1 receptor. P43220. HEK293 GLP-1R CRE-luciferase, luminescence, 24 h; GLP-1R form is constitutively active. Potency, µM (highest dose often 38.3 µM), without a hit: at the highest dose activity change, negative = inhibition, most hits filed as inhibitors. hit rate 1.6% among 410,000. AID 624417; note: % is set by controls: 0 for no effect and ±100 for the full control effect; nearly all actives have a fitted effect of over 55% in size
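Constitutively active GLP-1R drives a cAMP-responsive luciferase in stably transfected HEK293 cells; test compounds are added after overnight (12 h) attachment and left 24 hr, and signal loss in luminescence marks inhibition.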
Active calls of the source: *; i = inactive; ? = inconclusive; / = not tested or not shown; ! = a repeat was not active; [ ] = another dose, or the depositor's remark. Rows were chosen to be rich in hits. Some 1.7% of all compounds tested hit in one or more screens of this group. Calls come from the whole dose curve; as a rule, active = well fitted curve in the direction sought with a large enough effect; inconclusive = small, poorly fitted or top-dose-only effect, or another doubt; inactive = no such curve, though single readings can be large; an effect the other way counts as inactive or inconclusive. Potency is the fitted concentration of half-maximal effect.

SMILES	PTHR1 agonist	GLP-1R agonist	HEK293 tox	GLP1R inv ag
Cc1ccc(OCC(O)Cn2c(=N)n(CCN3CCCCC3)c3ccccc32)cc1 (configuration not stated)	16%[57.5 µM]	-15%	?	?
c1ccc(COc2ncnc3c2ncn3CCCNC2CCN(Cc3ccccc3)CC2)cc1	-13%	-1%	?	7.1µM*
NC(=S)N/N=C\c1ccccc1OCc1ccccc1	i	-2%	?	5.6µM*
CCOc1ccccc1CNC(=O)CCc1cn(C)c2ccccc12	-46%	9%	11%	7.1µM*
C[C@@]12CCC=C[C@H]1[C@H](c1ccc(/C=C/c3ccccc3)cc1F)N(Cc1ccccc1)C2=O	-19%	3%	21%	7.9µM*
N#CC1=C(N)OC2=C(CCc3ccccc32)C1c1ccccc1 (configuration not stated)	i	14%	-27%	1.3µM*
O=C(CC1SC(=Nc2ccc(OC(F)F)cc2)N(CCN2CCOCC2)C1=O)Nc1ccccc1 (configuration not stated)	i	8%	-9%	10µM*
CCC(C)c1ccc(OCC(=O)Nc2cccc(-c3nc4ncccc4o3)c2)cc1 (configuration not stated)	-2%	/	-5%	?
O=C(NCCc1ccccc1Cl)c1ccc2c(c1)nc1n2CCCCC1	-42%	/	5%	13µM*
COc1cc(/C=N/NC(N)=S)ccc1OCc1ccc(C)cc1	-8%	19%	13µM*	?
Nc1nc(Sc2ccc([N+](=O)[O-])c3nonc23)c2[nH]cnc2n1	-42%	7%	8.9µM*	?
Cc1ccc(SCC(=O)NC(=O)NC2CCCC2)c(C)c1	i	30%	0%	-89%
COc1ccc(-c2nc(SCC(=O)NC3CCCC3)c(-c3ccc(F)cc3)[nH]2)cc1	i	/	-14%	?
CC1(C)S[C@@H]2[C@H](NC(=O)C(C(=O)Oc3ccc4c(c3)CCC4)c3ccccc3)C(=O)N2[C@H]1C(=O)O (some centres not stated)	/	-6%	/	/
CC(=O)c1ccc(NC(=O)CC2Sc3ccccc3NC2=O)cc1 (configuration not stated)	-21%	/	0%	14%
O=C(CCCn1c2ccccc2c(=O)c2ccccc21)Nc1cccc(Cl)c1	-3%	/	148%	6.3µM*
CC1(Cc2ccc(C(F)(F)F)o2)C(=O)Nc2ccc(-c3cccc(C(F)(F)F)c3)cc21 (configuration not stated)	-16%	-8%	?	10µM*
CCN(c1ccc(OC)cc1)S(=O)(=O)c1ccc(-c2cc(C)no2)s1	-8%	20%	-47%	7.9µM*
O=C(Nc1ccccc1Sc1ccccc1)c1ccccc1	-9%[57.5 µM]	5%	22%	11µM*
COc1ccc(C(=O)Nn2c(SCc3cccc([N+](=O)[O-])c3)nc3ccccc3c2=O)cc1	-20%	-17%	5%	5.6µM*
COc1ccc(NC(=O)C2=C(C)Nc3nc(SCc4ccc(Cl)cc4)nn3C2c2cccc(OC)c2OC)cc1 (configuration not stated)	-12%	/	5%	-1%
Cc1ccccc1CCNC(=O)c1ccc2c(c1)c(C)c(C)n2Cc1ccccc1	15%	/	4%	10µM*
CCOc1ccccc1NC(=O)C1(S(=O)(=O)c2ccc(Cl)cc2)CC1	-15%	27%	3%	7.1µM*
CCCC1OC(c2cc3c(cc2Cl)OCO3)OCC1CC (configuration not stated)	i	5%	-17%	11µM*
Cc1cccc(/C=C/c2onc(C)c2S(=O)(=O)N2CCC(C(=O)N3CCC(C)CC3)CC2)c1	-1%	1%	-4%	2.8µM*!
SMILES	PTHR1 agonist	GLP-1R agonist	HEK293 tox	GLP1R inv ag
CC(C)NCCCCOc1cccc(Br)c1	-3%	-1%	-1%	7.9µM*
C=C1CCC[C@]2(C)C[C@H]3OC(=O)C(CN4CCCCC4CO)[C@H]3CC12 (some centres not stated)	-52%	0%	-10%	63%
Cc1cccc(N(C)S(=O)(=O)c2c(C(=O)N3CCCCCC3)c(C)n(C)c2C)c1	i	/	0%	-27%
CN(C)CCCn1c(=O)n(Cc2ccco2)c(=O)c2c3c(sc21)CCCCC3	i	16%	-4%	4.5µM*
CN1CCN(C(c2cccs2)c2nnnn2Cc2ccc(F)cc2)CC1 (configuration not stated)	i	-1%	-2%	-16%
O=C(NCc1ccco1)c1cc(S(=O)(=O)N2CCCC2)ccc1Cl	i	-4%	-4%	-29%
NCCO/C=C/[C@H](N)C(=O)O	/	0%	/	/
CNc1cncc(-c2cccc(C(=O)N(C)C)c2)n1	-7%	7%	3%	12%
O=c1[nH]ncc(N2CCN(C(c3ccccc3)c3ccccc3)CC2)c1Cl	i	-1%	8%	13µM*
O=C(C[C@H]1CC[C@@H]2[C@H](COC[C@H](O)CN2Cc2cccc(F)c2)O1)NCc1cccc(F)c1	-2%	/	1%	2%
COc1ccc(OC)c(C2CC(c3ccccc3)=NN2C(=S)Nc2ccccc2)c1 (configuration not stated)	-2%	7%	0%	-27%
COc1cc(OC)cc(C2=Cc3ccc(OC)cc3C(CC(C)=O)N2c2ccc(C#CC3(O)CCCCC3)cc2)c1 (configuration not stated)	-22%	0%	-1%	?
CCc1ccc(NC(=O)CSc2nccn2-c2ccc(OC)cc2)cc1	-69%	/	-14%	10µM*
O=C(NNC(=O)c1ccc(Cl)cc1Cl)Nc1ccccc1	-2%	-5%	3%	4%
COc1ccc(/C=N\NC(=O)c2ccccc2Br)cc1COc1ccc(F)cc1	-4%	-3%	14%	21%
CC(C)(C)c1ccc(OCCCNC2CCCC2)cc1	i	8%	?	10µM*
Cc1cccc(NC(=O)c2ccc(Cl)c(S(=O)(=O)N3CCc4ccccc43)c2)n1	i	-1%	3%	11µM*
CC1CCN(c2nc(-c3ccc(C(C)(C)C)cc3)nc3ccccc23)CC1	-62%	/	20%	?
COc1cc(OC)cc(C(=O)Nc2ccc(Nc3ccccc3)cc2)c1	-32%	14%	-25%	11µM*
COc1ccc(-c2cn3nc(C)c(C)nc3n2)cc1OC	-27%	10%	4%	22%
